The term inhibition denotes the change of the read-out against control, counted positive when it falls.

The campaign covered roughly 86,000 compounds. About 1,400 (1.6%) were called active. Many of the other results were omitted from the sample, so actives are more common in it than they were. Values without a mark were called inactive. Cut-off read from the data, not from the text of the source: active = inhibition above about 50%; inactive = the rest.

Sequence of Estrogen receptor (Homo sapiens) (P03372 whole entry, looked up, the tested form may be a part): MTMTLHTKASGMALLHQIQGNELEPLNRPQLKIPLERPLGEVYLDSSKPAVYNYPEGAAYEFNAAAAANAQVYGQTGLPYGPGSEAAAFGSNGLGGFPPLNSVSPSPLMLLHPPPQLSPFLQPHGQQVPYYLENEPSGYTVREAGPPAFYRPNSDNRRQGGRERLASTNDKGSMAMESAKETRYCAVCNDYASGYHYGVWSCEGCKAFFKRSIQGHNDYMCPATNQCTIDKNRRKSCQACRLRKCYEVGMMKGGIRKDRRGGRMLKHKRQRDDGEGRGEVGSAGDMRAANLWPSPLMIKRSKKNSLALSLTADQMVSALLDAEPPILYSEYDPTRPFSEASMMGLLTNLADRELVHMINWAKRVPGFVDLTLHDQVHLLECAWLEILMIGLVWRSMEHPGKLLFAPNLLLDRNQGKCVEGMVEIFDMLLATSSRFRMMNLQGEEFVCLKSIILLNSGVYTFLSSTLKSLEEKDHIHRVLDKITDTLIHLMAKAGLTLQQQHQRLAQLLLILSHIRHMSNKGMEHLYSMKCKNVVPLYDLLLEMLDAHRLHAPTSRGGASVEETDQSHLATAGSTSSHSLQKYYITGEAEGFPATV

This test concerns the target Estrogen receptor (Homo sapiens) (UniProt P03372). Put plainly: ERα–SRC-1 coactivator interaction inhibitors, primary screen, biochemical, TR-FRET, ERα LBD, estradiol-bound (AID 629).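 Note: 0% = receptor plus peptide control and 100% = peptide only without receptor.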 The settings on record: TR-FRET ER-alpha LBD / SRC-1 peptide, at 25.6 µM, hits give high values.
Consider `OC(CN=c1sc2ccccc2n1CC(O)COc1ccccc1)COc1ccccc1` (centres undefined), for which the inhibition was -21.1%.

On to `O=C(Cn1nnc(-c2ccc3c(c2)OCO3)n1)NCc1ccco1`, for which the inhibition is 41.7%.

As to `CC1(c2ccccc2Cl)NC(=O)N(CC(=O)NC(=O)NCc2ccco2)C1=O` (centres undefined), the inhibition is 9.78%.

Regarding `CSc1nc2nc3c(c(=O)n2[nH]1)CCC3`, the inhibition is -5.51%.

For `Cc1ccc(Nc2nnc(SCc3ccccc3)s2)cc1`, the inhibition is -0.81%.

Turning to `Cc1ccccc1-c1nnc(SCC(=O)NCc2ccc3c(c2)OCO3)n1C`, the inhibition was -3.86%.

Take `Clc1ccc(COn2c(-c3ccc(Cl)cc3Cl)nc3ncccc32)cc1`: the inhibition is 27.7%.

On to `Cc1nc2c(c(=O)n1Cc1ccco1)c1nc3ccccc3nc1n2Cc1ccccc1`, for which the inhibition was 79.5% (active).

With `COc1ccc(-c2nc3ccccc3n2CCC(C)C)cc1OC`, the inhibition is 0.74%.

For `O=C(Nc1nc(-c2ccc3c(c2)OCO3)cs1)c1ccncc1`, the inhibition was 58% [fluorescence artefact?] (active).

For `COc1ccc(N2CCN(C(=O)CSc3ncnc4c3cnn4-c3ccc(OC)cc3)CC2)cc1`, the inhibition was -7.43%.

Turning to `COc1ccc(C2CC(c3cccs3)=Nc3ccccc3S2)cc1OC` (centres undefined), the inhibition is 15.7%.

Turning to `COc1ccc(C)cc1-n1nnnc1SCC(=O)c1cc(C)n(Cc2ccco2)c1C`, the inhibition was 56% [fluorescence artefact?] (active).

`COc1cc(OC)c(C(=O)NC2CCCCCC2)cc1OC`: the inhibition is -10.8%.

Regarding `COc1ccc(-c2noc(-c3ccc(C)cc3)n2)cc1`, the inhibition was -13.3%.

Turning to `COc1ccccc1NC(=O)/C=C/C(N)=O`, the inhibition is 13%.

For `O=C(CCn1c(SCC(=O)c2ccccc2)nc2ccccc2c1=O)NCc1ccc(F)cc1`, the inhibition was 47.2%.

Turning to `COc1ccc(Cl)cc1C(=O)Nc1ccc(N(C)C(C)=O)cc1`, the inhibition is 9.29%.

On to `CC1Cc2ccccc2N1C(=O)CSc1nnc(-c2ccc(S(=O)(=O)N3CCCCC3)cc2)o1` (centres undefined), for which the inhibition was 72.8% [fluorescence artefact?] (active).

As to `O=C(CN1CCN(S(=O)(=O)/C=C/c2ccccc2)CC1)NC(=O)NCc1ccco1`, the inhibition was 55% [fluorescence artefact?] (active).

For the compound `COC(=O)c1ccccc1NC(=O)CN(Cc1ccc(Cl)cc1)S(C)(=O)=O`, the inhibition is 5.73%.

In the case of `O=C(CSCc1c(F)cccc1Cl)NCC1CCCO1` (centres undefined), the inhibition was -1.37%.

For `CCOC(=O)N1CCN(C(=O)c2n[nH]c(=O)c3ccccc23)CC1`, the inhibition was -4.02%.

For the compound `CCN1CCN(C(c2cccnc2)c2cc(Cl)c3cccnc3c2O)CC1` (centres undefined), the inhibition is 65.6% [fluorescence artefact?] (active).

Take `Cn1c(=NC(=O)CSCC(=O)N2CCOCC2)sc2ccccc21`: the inhibition is -10.2%.

Turning to `COc1ccc(CN(C(=O)CSc2nnc(-c3ccc(OC)c(OC)c3)o2)c2ccc(F)cc2)cc1`, the inhibition is -6.76%.

`COCCn1c(SCc2nnc(-c3ccc(OC)c(OC)c3)o2)nc2sc3c(c2c1=O)CCC3`: the inhibition was -16.5%.

For the compound `CCOc1ccc(S(=O)(=O)NCCSc2ccccc2)cc1`, the inhibition is 0.2%.

Take `O=S(=O)(NCCNS(=O)(=O)c1ccccc1)c1ccccc1`: the inhibition is -4.42%.

With `O=C(Nc1nc(-c2ccncc2)cs1)C1COc2ccccc2O1` (centres undefined), the inhibition is 1.84%.

On to `CCCNC(=O)CN(Cc1ccccc1F)S(=O)(=O)c1ccc(C)cc1`, for which the inhibition was 5.89%.

As to `O=C(OCC#CCSc1nnc(-c2ccncc2)o1)c1sc2ccccc2c1Cl`, the inhibition was -0.24%.

As to `O=c1c2ccccc2nc(CSc2nnnn2-c2ccccc2)n1-c1ccccc1`, the inhibition is 70% [fluorescence artefact?] (active).

For the compound `COc1ccc(CNC(=O)c2cc3c(=O)n4ccccc4nc3n(CC3CCCO3)c2=N)cc1` (centres undefined), the inhibition is 3.23%.

The record behind these values is PubChem BioAssay AID629 (Emory University Molecular Libraries Screening Center, 2007).
